The values below come from PubChem BioAssay AID602385 (Sanford-Burnham Center for Chemical Genomics, 2012).

The structures appear in SMILES notation. Hit rate of the full screen: of about 2,300 compounds, about 180 (7.8%) were called active. Shown is part of a subset that was picked to be rich in actives. Values without a mark were called inactive.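 Rule for the calls: active = average inhibition of at least 30% in the single-concentration confirmation test; inactive = the rest.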

The target in this experiment is DNA (cytosine-5)-methyltransferase 1 (Homo sapiens) (UniProt P26358). As to the kind of experiment: DNMT1 methyltransferase inhibitor retest, confirmation, biochemical, molecular beacon, fluorescence, single concentration (AID 602385). The note with it: DNMT1 molecular beacon HinP1I cleavage, at 10 µM, hits give high values.
Sequence of DNA (cytosine-5)-methyltransferase 1 (Homo sapiens) (P26358 504-1616 limits assumed): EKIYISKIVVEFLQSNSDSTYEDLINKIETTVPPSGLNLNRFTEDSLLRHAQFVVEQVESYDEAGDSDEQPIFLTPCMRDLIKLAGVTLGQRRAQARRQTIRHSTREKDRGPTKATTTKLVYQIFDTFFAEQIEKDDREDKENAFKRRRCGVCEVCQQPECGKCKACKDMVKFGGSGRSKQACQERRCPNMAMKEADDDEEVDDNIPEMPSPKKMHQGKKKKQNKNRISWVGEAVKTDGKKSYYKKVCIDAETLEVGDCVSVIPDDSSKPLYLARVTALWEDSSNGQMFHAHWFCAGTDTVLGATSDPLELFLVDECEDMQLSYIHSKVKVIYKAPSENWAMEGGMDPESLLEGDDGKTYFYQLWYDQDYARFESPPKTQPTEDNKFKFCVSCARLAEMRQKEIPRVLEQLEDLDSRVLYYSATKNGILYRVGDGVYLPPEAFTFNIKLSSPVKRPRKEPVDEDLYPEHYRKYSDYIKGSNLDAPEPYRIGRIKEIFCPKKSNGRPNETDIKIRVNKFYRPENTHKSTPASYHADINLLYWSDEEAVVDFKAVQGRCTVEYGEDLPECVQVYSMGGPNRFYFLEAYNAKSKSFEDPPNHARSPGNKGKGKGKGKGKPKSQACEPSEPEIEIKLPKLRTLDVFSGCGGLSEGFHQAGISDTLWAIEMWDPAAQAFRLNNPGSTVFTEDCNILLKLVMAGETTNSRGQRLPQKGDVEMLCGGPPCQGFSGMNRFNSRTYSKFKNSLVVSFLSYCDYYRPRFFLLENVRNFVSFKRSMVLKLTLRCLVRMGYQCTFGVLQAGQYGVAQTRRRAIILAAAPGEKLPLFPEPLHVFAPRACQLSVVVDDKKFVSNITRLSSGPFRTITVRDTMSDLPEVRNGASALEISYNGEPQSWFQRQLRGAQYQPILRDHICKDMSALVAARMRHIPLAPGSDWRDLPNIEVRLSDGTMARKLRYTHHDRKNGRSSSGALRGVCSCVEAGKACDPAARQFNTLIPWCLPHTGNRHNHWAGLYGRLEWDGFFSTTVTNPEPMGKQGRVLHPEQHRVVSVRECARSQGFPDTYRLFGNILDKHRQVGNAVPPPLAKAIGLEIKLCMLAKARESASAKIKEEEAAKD
`Cc1c(C(=O)O)cccc1-n1c(C)cc(/C=C2\C(=O)NC(=O)N(c3ccc4c(c3)OCO4)C2=O)c1C`: the inhibition is 35.1% (active).

On to `O=C1NC(=O)N(Cc2ccco2)C(=O)/C1=C\c1ccc(-c2ccc(F)cc2)o1`, for which the inhibition was 8.93%. With `CC1=C(C(=O)Nc2ccccc2)SCCO1` the figure was 6.68%.

For orientation: inhibition means the drop in the measured response relative to a control, in per cent.
